From PubChem BioAssay (NCI)
Where “and” joins values, the source holds several entries; their conditions need not be identical. Identical values can stand only once. About 83,000 compounds went through this panel and 20% of them were active in at least one assay; those are over-represented in the sample as a whole.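 Values shown are percent growth following 48 h exposure of cells in 96-well plates to a single concentration of compound; below 10 was considered active.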 A number with no mark means an inactive call. Calls of active or inactive are those of the source.

test system: MDA-MB-468 breast; experiment: NCI-60 one-dose screen, 48 h (100 = growth as untreated, 0 = no growth, -100 = all killed); conditions: 10 µM unless noted

Row | Structure (SMILES) | growth
1 | C#COc1cccc(Nc2ncnc3cc(NC(=O)[C@H](C)Cl)ccc23)c1 | -11.4% [6.25 µM] (active)
2 | CC/C(=C(/c1ccc(Cl)cc1)c1ccc(OCCN(CC)CC)cc1)c1ccc(OC)cc1 | 38%
3 | COC1=C(C)C(=O)c2c(c(CCCl)c3n2CCC3OC(C)=O)C1=O (stereo not given) | 85.5%
4 | Fc1cc(F)cc(NNC(=S)c2ccccc2)c1 | 43.5%
5 | CCOc1ccc(C(=O)Cc2ccccc2)cc1 | 90.2% and 96%
6 | COc1ccc(/C(=N\N=C(N)N)c2ccc(Cl)cc2)cc1OC | 52.8%
7 | COc1cc2nc(Cl)nc(Nc3cccc(C(=O)/C=C/c4ccc(Cl)cc4)c3)c2cc1OC | 63.8%
8 | CN(c1cc2ncc(=O)[nH]c2cc1NC(N)=NCc1ccc(Cl)cc1)C1CCCCC1 | -80.8% (active)
9 | COc1cc(/C=C/C(=O)c2cc(OC)c(OC)c(OC)c2)ccc1OCc1ccc(F)cc1 | 17.8%
10 | CC(=O)OC[C@]1(C)C=C2C(=O)[C@](C)(O)C3(CC3)C(C)=C2[C@H]1OC(C)=O | 21.6%
11 | COc1cccc(-c2nn(-c3ccccc3)cc2-c2ccnc(N3CCN(C(=O)c4ccccc4)CC3)c2)c1 | 82.3%
12 | Cc1ccc(C(=O)C(Br)C(Br)c2ccccc2)cc1 (stereo not given) | 42.8%
13 | Cc1cc(Cc2cc(C)c(O)c(C)c2)cc(C)c1O | -0.94% (active)
14 | O=C1[C@@H]2Cc3c([nH]c4ccccc34)[C@@H](c3ccc(Cl)cc3)N2C(=O)CN1C1CCN(Cc2ccccc2)CC1 | 49.5%
15 | Cc1ccc(NC(=O)Cn2c(Br)nc3c2c(=O)n(C)c(=O)n3C)cc1 | 10.4%
16 | COc1ccc2c(c1)nnc1c3cccnc3[nH]c21 | -92.6% (active)
17 | O=[N+]([O-])c1cc2c(cc1Br)-c1ccccc1C2 | 16.7%
18 | Cc1cc(C)c(C=O)c(C)c1 | 94.1%
19 | COc1ccc(/C=C2\C=C(c3ccccc3)N(CCc3ccccc3)C2=O)cc1OC | 44%
20 | O=C(Nc1cccc(-c2ccc(N3CCOCC3)nn2)c1)Nc1cccc(C(F)(F)F)c1 | 29.1%

Row | Structure (SMILES) | growth
21 | COc1cc(C(=O)Nc2cc(O)c(C/C=C(\C)CCC=C(C)C)c(O)c2)cc2c1O[C@]1(C)CC[C@@H](O)C(C)(C)[C@H]1C2 | 3.89% (active)
22 | C/C1=C\CC[C@@]2(C)O[C@H]2[C@H]2OC(=O)C(CN3CCN(CC4C(=O)O[C@H]5[C@H]4CC/C(C)=C/CC[C@@]4(C)O[C@@H]54)CC3)[C@@H]2CC1 (stereo not given in full) | 46.1%
23 | COc1cc(/C=C/C(=O)C2=C(/C=C/c3ccc(O)c(OC)c3)NC(=O)NC2c2ccc(O)c(OC)c2)ccc1O (stereo not given) | 88.7%
24 | CC(=O)Nc1ccc(-n2c(O)c(/C=N/NC(=O)Cc3ccccc3Nc3c(Cl)cccc3Cl)sc2=S)cc1 | 94.2%
25 | CCOC(=O)CC1CSC(N/N=C(/C)c2cccc(C(F)(F)F)c2)=N1 (stereo not given) | 104%
26 | CCCCCCCCCCCCNC(=S)N/N=C/c1ccccc1O | 53.1%
27 | CCOC(=O)CSc1nc2sc3c(c2c(=O)n1-c1ccc([N+](=O)[O-])cc1)CCCCC3 | 56.6%
28 | NC1=NN=C(N)C1=Cc1cc2ccccc2n2nnnc12 | 94.8%
29 | COc1ccc(-c2nc3sc(-c4ccc(OC)cc4)c(-c4ccc(OC)cc4)n3c2/C=C/c2ccc(C(C)C)cc2)cc1 | 98.9%
30 | NC1CCC(Nc2nc(NCc3ccc(-c4ccco4)nc3)c3ncn(C4CCCC4)c3n2)CC1 (stereo not given) | -54.3% (active)
31 | COc1ccc(-c2nn(-c3ccc(NC(=O)Nc4cc(C(F)(F)F)cc(C(F)(F)F)c4)cc3)cc2-c2ccncc2)cc1Cl | -11.6% (active)
32 | C#CCC(C(=O)OCC)C(=O)OCC | 108%
33 | N#Cc1nc(C#N)c(Sc2ccccc2)c(Sc2ccccc2)c1Sc1ccccc1 | -73.9% (active)
34 | N#C/C(=C\c1ccc(Cl)cc1Cl)C(=O)Nc1ncc(Cc2ccc(Cl)c(Cl)c2)s1 | 88.6%
35 | Cc1cccc(NC(=O)c2sc3nc4c(cc3c2N)CCC4)c1C | 10.6%
36 | Oc1ccc(Nc2ccc3ccccc3c2)cc1 | 30.5%
37 | BrC1CC(Br)c2c1c1c(c3c2C(Br)CC3Br)C(Br)CC1Br (stereo not given) | 79%
38 | O=C1Nc2c(C(=O)O)cccc2/C1=N/c1n[nH]c(=S)s1 | 89.4%
39 | COc1cc(-c2nn(-c3ccc(NC(=O)Nc4ccc(Cl)c(C(F)(F)F)c4)cc3)cc2-c2ccncc2)ccc1Cl | -13.2% (active)
40 | Fc1ccc(Nc2ccnc(N3CCN(c4ccnc5cc(Cl)ccc45)CC3)n2)cc1 | 15.9%
